Experimental data as given in PubChem BioAssay.
For some of these results: Results with a measured potency or affinity are listed apart. Active and inactive are the calls of the source.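 How the source made its calls, unless noted: active means primary screen active and over 50% activation in each of two duplicate runs; inactive means the rest.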

How the values were obtained:
[1] = system: TRPC4 beta (transient receptor potential cation channel C4), mouse; assay: activators of mouse TRPC4 channel, confirmation, cell-based, Fluo4 calcium, HEK293 TRPC4beta/mu-opioid, duplicates, 10 µM (AID 2426;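 active means fluorescence ratio normalized to control raised more than 50% in primary screen plus both repeat runs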); details: Fluo4 calcium fluorescence, at 10 µM; hits give high values
[2] = system: transient receptor potential cation channel C4 beta (TRPC4), mouse; assay: activators of mouse TRPC4 channel, confirmation, cell-based, second round, Fluo4, HEK293 TRPC4beta/mu-opioid, 1 µM (AID 2461); details: Fluo4 calcium fluorescence, at 1 µM; hits give high values
[3] = system: TRPC4 (transient receptor potential cation channel C4 beta), mouse; assay: positive allosteric modulators of mouse TRPC4, confirmation, cell-based, second round, Fluo-4, HEK293 TRPC4beta/mu-opioid, 1 µM (AID 2554;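 active means primary screen hit whose fluorescence ratio, in both repeats, exceeds the weak agonist control mean by 3 SD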); details: DAMGO EC20, Fluo-4 calcium flux, at 1 µM; hits give high values
[4] = system: TRPC4 beta (transient receptor potential cation channel C4), mouse; assay: positive allosteric modulators of mouse TRPC4, confirmation, cell-based, Fluo-4, HEK293 TRPC4beta/mu-opioid (AID 2555;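 active means primary screen hit whose calcium fluorescence ratio, in both repeats, exceeds the weak agonist control mean by 3 SD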); details: DAMGO EC20, Fluo-4 calcium flux, at 10 µM; hits give high values
[5] = biological target: Short transient receptor potential channel 4 (Mus musculus) (UniProt Q9QUQ5); assay: inhibitors of mouse TRPC4 channel, confirmation, cell-based, Fluo4, HEK293 TRPC4beta/mu-opioid (AID 2636;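 active means calcium signal cut by more than 3 SD below the full-agonist control yet still positive, in both repeats and the earlier primary screen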); details: DAMGO, Fluo4 calcium flux, at 10 µM; hits give high values
Short transient receptor potential channel 4 (Mus musculus), sequence (Q9QUQ5 whole entry, looked up): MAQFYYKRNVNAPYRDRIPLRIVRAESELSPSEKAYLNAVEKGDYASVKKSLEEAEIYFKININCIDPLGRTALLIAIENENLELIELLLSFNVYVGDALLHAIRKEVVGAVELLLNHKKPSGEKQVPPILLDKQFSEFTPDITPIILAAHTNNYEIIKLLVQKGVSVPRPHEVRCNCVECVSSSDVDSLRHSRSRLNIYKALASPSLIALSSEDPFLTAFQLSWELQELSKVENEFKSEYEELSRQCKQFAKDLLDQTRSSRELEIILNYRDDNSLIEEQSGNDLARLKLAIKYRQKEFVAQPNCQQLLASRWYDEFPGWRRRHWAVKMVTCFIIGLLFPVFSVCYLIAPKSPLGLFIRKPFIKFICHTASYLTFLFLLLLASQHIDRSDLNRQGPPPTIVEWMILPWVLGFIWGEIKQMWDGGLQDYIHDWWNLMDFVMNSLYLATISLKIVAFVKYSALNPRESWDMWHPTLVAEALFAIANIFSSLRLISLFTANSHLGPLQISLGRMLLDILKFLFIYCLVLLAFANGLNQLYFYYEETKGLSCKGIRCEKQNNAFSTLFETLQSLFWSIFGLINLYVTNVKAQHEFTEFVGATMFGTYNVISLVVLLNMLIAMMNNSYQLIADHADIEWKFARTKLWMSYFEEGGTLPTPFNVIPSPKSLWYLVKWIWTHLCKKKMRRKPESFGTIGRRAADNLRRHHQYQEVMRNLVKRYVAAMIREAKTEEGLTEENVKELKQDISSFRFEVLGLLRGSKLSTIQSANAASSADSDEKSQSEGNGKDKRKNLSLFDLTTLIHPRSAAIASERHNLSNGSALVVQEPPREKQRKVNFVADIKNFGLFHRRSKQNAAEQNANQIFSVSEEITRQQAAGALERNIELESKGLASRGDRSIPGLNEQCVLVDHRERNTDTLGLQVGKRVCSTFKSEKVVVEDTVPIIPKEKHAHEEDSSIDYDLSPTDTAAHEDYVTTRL

[6] = biological target: Short transient receptor potential channel 4 (Mus musculus) (UniProt Q9QUQ5); assay: inhibitors of mouse TRPC4 channel, confirmation, cell-based, second round, Fluo4, HEK293 TRPC4beta/mu-opioid, 1 µM (AID 2637;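 active means calcium signal ratio cut to more than 3 SD under the fully stimulated control mean yet still positive, in both repeats and the primary screen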;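 on inhibition: percent of integrated ratio relative to wells lacking test compound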); details: Fluo4 calcium flux, DAMGO, at 1 µM; hits give high values
[7] = biological target: Short transient receptor potential channel 4 (Mus musculus) (UniProt Q9QUQ5); assay: mouse TRPC4 channel activators, dose response, cell-based, HEK293 TRPC4/mu-opioid, Fluo-4 calcium (AID 434937;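 active means primary screen activator hit with a dose response curve and TRPC4 channel activation at any tested dose; inactive means no activation, no dose response, or not a primary hit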); details: HEK293 TRPC4 cells, Fluo-4 calcium fluorescence ratio; series mostly up to 20 µM
[8] = biological target: Short transient receptor potential channel 4 (Mus musculus) (UniProt Q9QUQ5); assay: TRPC4 positive allosteric modulators, dose response, cell-based, HEK293 TRPC4/mu-opioid, Fluo-4 calcium, EC20 DAMGO (AID 434941;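 active means earlier screen potentiator hit that boosts the TRPC4 ion channel at some dose, with a dose response; inactive means no potentiation, no dose response, or not a prior hit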;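 further: calcium entry triggered by an EC20 dose of DAMGO at the co-expressed mu-opioid receptor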); details: HEK293 TRPC4/mu-opioid cells, Fluo-4 calcium fluorescence; series mostly up to 20 µM
[9] = biological target: Short transient receptor potential channel 6 (Mus musculus) (UniProt Q61143); assay: inhibition of mouse TRPC6 channel, confirmation, selectivity assay for TRPC4 inhibitor project, cell-based, HEK293, membrane potential dye, duplicate (AID 434948;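 active means active in primary screen and both duplicates, each dropping signal beyond three positive-control SD with fluorescence still positive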); details: HEK293 TRPC6, membrane potential dye fluorescence, at 10 µM, stimulated with maximal-effect acetylcholine; hits give high values
Short transient receptor potential channel 6 (Mus musculus), sequence (Q61143 whole entry, looked up): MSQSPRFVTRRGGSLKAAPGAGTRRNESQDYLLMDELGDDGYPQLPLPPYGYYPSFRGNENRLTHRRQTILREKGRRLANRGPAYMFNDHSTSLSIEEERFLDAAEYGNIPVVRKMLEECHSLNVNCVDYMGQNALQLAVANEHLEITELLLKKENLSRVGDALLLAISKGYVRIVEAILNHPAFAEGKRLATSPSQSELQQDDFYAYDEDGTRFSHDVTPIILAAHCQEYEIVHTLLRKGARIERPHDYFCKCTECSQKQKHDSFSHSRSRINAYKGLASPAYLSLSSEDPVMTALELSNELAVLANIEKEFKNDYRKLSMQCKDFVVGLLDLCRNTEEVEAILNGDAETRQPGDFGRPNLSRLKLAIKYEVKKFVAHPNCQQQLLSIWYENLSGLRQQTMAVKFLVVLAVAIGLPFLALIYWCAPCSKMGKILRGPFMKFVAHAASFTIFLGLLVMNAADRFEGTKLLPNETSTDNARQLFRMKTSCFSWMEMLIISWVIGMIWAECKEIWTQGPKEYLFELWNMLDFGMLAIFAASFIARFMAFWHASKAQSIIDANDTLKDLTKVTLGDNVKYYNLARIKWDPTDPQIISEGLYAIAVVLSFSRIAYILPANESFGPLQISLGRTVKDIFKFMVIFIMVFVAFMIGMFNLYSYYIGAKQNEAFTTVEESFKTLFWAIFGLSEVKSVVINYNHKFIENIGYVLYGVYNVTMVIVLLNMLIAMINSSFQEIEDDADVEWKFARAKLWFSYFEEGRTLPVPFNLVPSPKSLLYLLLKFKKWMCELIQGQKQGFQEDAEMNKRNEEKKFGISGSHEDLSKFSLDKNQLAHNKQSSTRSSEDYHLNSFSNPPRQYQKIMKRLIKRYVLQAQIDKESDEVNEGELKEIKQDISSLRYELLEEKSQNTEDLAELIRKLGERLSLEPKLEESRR

[10] = biological target: Short transient receptor potential channel 6 (Mus musculus) (UniProt Q61143); assay: activation of mouse TRPC6 channel, confirmation, selectivity assay for TRPC4 activator project, cell-based, HEK293, membrane potential dye, duplicate (AID 434950;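 active means membrane potential signal rise above negative control mean plus 3 SD in both duplicates, also active in the earlier TRPC4 screen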); details: HEK293 TRPC6, membrane potential fluorescence, at 10 µM; hits give high values
[11] = biological target: Short transient receptor potential channel 6 (Mus musculus) (UniProt Q61143); assay: TRPC6 potentiation by TRPC4 potentiator hits, confirmation, selectivity assay for TRPC4 potentiator project, HEK293 cells, membrane potential dye, duplicate (AID 434952;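 active means compound raising the membrane signal above positive-control mean plus 3 SD in both repeats, and a primary screen hit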); details: HEK293 TRPC6, membrane potential dye fluorescence, at 10 µM, maximal acetylcholine added after compound; hits give high values
[12] = biological target: Short transient receptor potential channel 4 (Mus musculus) (UniProt Q9QUQ5); assay: calcium flux activators in TRPC4/5HT1a cells, counter-screen for TRPC4 activator project, cell-based, second counter screen, HEK293 TRPC4/5HT1a, Fluo-4 (AID 434977;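 active means calcium signal rise above buffer-control mean plus 5 SD in both duplicates, and also a hit in the primary screen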); details: Fluo-4 calcium flux, at 10 µM; hits give high values
[13] = calcium flux inhibitors in TRPC4/5HT1a cells, confirmation, counter-screen for TRPC4 inhibitor project, cell-based, second counter screen, HEK293 TRPC4/5HT1a, Fluo-4 (AID 434978;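 active means primary screen active whose calcium signal fell more than 3 SD beyond the full-serotonin control mean in both duplicate plates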); details: Fluo-4 calcium flux, at 10 µM, serotonin added to trigger calcium flux; hits give high values
[14] = system: TRPC4 (mouse), co-expressed with 5HT1a in HEK293; assay: calcium flux potentiators in TRPC4/5HT1a cells, confirmation, counter-screen for TRPC4 potentiator project, cell-based, second counter screen, HEK293 TRPC4/5HT1a, Fluo-4 (AID 434979;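 active means signal rise over 3 SD above mean of control wells given weak agonist, in both repeats and first screen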); details: Fluo-4 calcium flux, at 10 µM, serotonin added at its EC20 dose; hits give high values
[15] = calcium flux activation in mu-opioid HEK293 cells, confirmation, counter-screen for TRPC4 activator project, cell-based, HEK293 mu-opioid receptor line (AID 449723;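 active means hit in primary screen, with calcium signal over 5 SD above buffer well mean in both duplicates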;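 further: counter screen cells carry the mu-opioid receptor alone and lack TRPC4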); details: Fluo-4 calcium fluorescence, at 10 µM; hits give high values
[16] = calcium flux enhancement in mu-opioid HEK293 cells, confirmation, counter-screen for TRPC4 allosteric potentiator project, cell-based, HEK293 mu-opioid receptor line (AID 449724;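 active means calcium signal rise more than 3 SD above the low-dose agonist control mean, in both duplicate plates and the primary screen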); details: Fluo-4 calcium flux, at 10 µM, compound added before EC20 DAMGO stimulus; hits give high values

Measured: inhibition

Cc1ccccc1N(C(=O)c1snc(C(N)=O)c1N)C(C(=O)NC1CCCC1)c1ccco1 (stereo unspecified)
active: [5] 78% | [13] 37%
inactive: all other assays above

COCCNc1c2c(nc3ccccc13)CCC2
active: [5] 100% | [6] 57% | [9] 37.5% | [13] 11.8%
inactive: all other assays above

CCn1nc(C)c(CN2CCCC(CO)(Cc3cccc(Cl)c3)C2)c1C (stereo unspecified)
active: [5] 90% | [6] 49%
inactive: all other assays above

O=C(CSc1nnc(-c2ccc(Cl)cc2Cl)n1C1CCCCC1)NC1CCS(=O)(=O)C1 (stereo unspecified)
active: [5] 82%
inactive: all other assays above

COc1ccc(Nc2cc(C)nc3ccccc23)cc1
active: [5] 86% | [9] 39% | [13] 28.9%
inactive: all other assays above

CCOC(=O)c1c(NC(=O)C(C)Sc2nnc(C)c(=O)[nH]2)sc2c1CCCC2 (stereo unspecified)
active: [5] 77% | [6] 87% | [13] 28.1%
inactive: all other assays above

Cc1ncsc1CCOC(=O)c1cccc([N+](=O)[O-])c1
active: [5] 83% | [6] 49% | [13] 40%
inactive: all other assays above

CCCCOc1ccc(Nc2cc(Cl)ccc2C(=O)O)cn1
active: [13] 27.6%
inactive: all other assays above

CCCSc1nc(N)nc(-c2cccs2)c1C#N
active: [5] 89% | [6] 50% | [13] 36.8%
inactive: all other assays above

COc1ccc(Nc2nc(NCC3CCCO3)c3ccccc3n2)c(OC)c1 (stereo unspecified)
active: [5] 93% | [6] 50% | [9] 5.5% | [13] 41.4%
inactive: all other assays above

COc1ccc(Br)cc1CNC(C)c1ccccc1 (stereo unspecified)
active: [5] 55% | [9] 49.5% | [13] 23.6%
inactive: all other assays above

CC1CCCN1CC#CC(O)(c1ccccc1)c1ccccc1 (stereo unspecified)
active: [5] 79% | [6] 62% | [9] 13.5% | [13] 33.5%
inactive: all other assays above

CCCNC(=O)c1nnsc1S(=O)c1ccc(Cl)cc1 (stereo unspecified)
active: [5] 88% | [6] 42% | [13] 20.3%
inactive: all other assays above

Oc1ccc(CN2CCCCC2)nc1-c1ccccc1
active: [5] 92% | [6] 43% | [13] 31.7%
inactive: all other assays above

CCCOc1ccc(-c2nc(SCc3ccccc3)[nH]c(=O)c2C#N)cc1OC
active: [5] 66%
inactive: all other assays above

CCOCc1cn(CC(=O)c2ccc(Cl)cc2)c(C)nc1=N
active: [5] 97% | [6] 72% | [13] 13%
inactive: all other assays above

O=C(Cc1ccccc1[N+](=O)[O-])OCc1cccc([N+](=O)[O-])c1
active: [5] 92% | [6] 62% | [13] 35%
inactive: all other assays above

Cc1ccc(O)c(CNc2nc3ccccc3[nH]2)c1
active: [5] 96% | [6] 76% | [13] 24.5%
inactive: all other assays above

COc1ccc(Nc2cc(C)nc3ccc(OC)cc23)cc1
active: [5] 91% | [9] 29.5%
inactive: all other assays above

CCOC(=O)c1cc(C#N)c(N2CCCCC2)nc1-c1ccccc1
active: [5] 93%
inactive: all other assays above

CCOC(=O)c1oc2ccccc2c1CN1CCCCC1
active: [5] 91% | [13] 34.9%
inactive: all other assays above

Cc1ccc(C)c(S(=O)(=O)/N=C2\C=C(NS(=O)(=O)c3ccccc3)C(=O)c3ccccc32)c1
active: [5] 92% | [9] 33%
inactive: all other assays above

CCOc1ccc(NC(=O)c2c[nH]n3c(=O)cc(C4CCN(C(=O)OC(C)(C)C)CC4)nc23)cc1
active: [5] 50% | [13] 43.4%
inactive: all other assays above

Cc1ccc(-c2csc(NC(=O)C3CC=CCC3C(=O)O)c2C(=O)OC(C)C)cc1 (stereo unspecified)
active: [13] 20.1%
inactive: all other assays above

CC(C)(c1ccccc1)c1ccc(OCCCNCCO)cc1
active: [5] 79% | [13] 13.3%
inactive: all other assays above

CCCn1c(=O)c2ccccc2n2c(SCCOc3ccc(C)cc3)nnc12
active: [5] 77% | [13] 46.3%
inactive: all other assays above

OCC1(CCCc2ccccc2)CCN(Cc2cc(F)ccc2F)CC1
active: [5] 92%
inactive: all other assays above

O=C(c1ccco1)N1CCN(C/C=C/c2ccccc2)CC1
active: [5] 87% | [6] 64%
inactive: all other assays above

CCN(C(=O)c1c(-c2ccccc2Cl)noc1C)C1CCCCC1
active: [5] 71% | [13] 38.5%
inactive: all other assays above

Cc1ccc(N2CCN(C(=O)c3ccccc3F)CC2)c(C)c1
active: [5] 84% | [6] 41% | [13] 26.6%
inactive: all other assays above

CC(=O)N1CCN(c2ccccc2NC(=O)c2cccs2)CC1
active: [5] 76% | [6] 43%
inactive: all other assays above
